Experimental data taken from PubChem BioAssay AID1159580 (chemical genetic matrix, 2015).
About 2,000 (36%) of roughly 5,500 compounds were called active. Not shown: some 18% with an inconclusive outcome. The list shows a part of the results. A number with no mark means an inactive call. Rule as the data show it: active = normalized growth mostly below about 0.91 (no sharp cut-off); inconclusive = no clear call, values can overlap the other calls; inactive = mostly above about 0.92.

Assay: chemical genetic growth profiling, strain panel (AID 1159580);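 also: tested at 20 µM; growth read once vehicle control cultures reached saturation at 30 °C; 1 = growth at the plate median or of vehicle wells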
Conditions: S. cerevisiae deletion strains, growth OD

Compound: CC(=O)Oc1c(-c2ccccc2)oc2c(CC=C(C)C)c3c(c(OC(C)=O)c2c1=O)C=CC(C)(C)O3
- normalized growth (locus YAL021C, strain ccr4, stronger effect = lower value): 1.06
- normalized growth (locus YAL026C, strain drs2, stronger effect = lower value): 1.02
- normalized growth (locus YAL030W, strain snc1, stronger effect = lower value): 1.09 [resistant] (active)
- normalized growth (locus YBL061C, strain skt5, stronger effect = lower value): 1
- normalized growth (locus YBR009C, strain hhf1, stronger effect = lower value): 1.09
- normalized growth (locus YBR021W, strain FUR4, stronger effect = lower value): 1.05
- normalized growth (locus YBR023C, strain chs3, stronger effect = lower value): 1.01
- normalized growth (locus YBR171W, strain sec66, stronger effect = lower value): 1.01
- normalized growth (locus YBR229C, strain ROT2, stronger effect = lower value): 0.923
- normalized growth (locus YBR231C, strain swc5, stronger effect = lower value): 1.02
- normalized growth (locus YBR279W, strain paf1, stronger effect = lower value): 0.995
- normalized growth (locus YCL011C, strain gbp2, stronger effect = lower value): 1.09
- normalized growth (locus YCL016C, strain dcc1, stronger effect = lower value): 1.05
- normalized growth (locus YCL029C, strain bik1, stronger effect = lower value): 1.01
- normalized growth (locus YCL061C, strain MRC1, stronger effect = lower value): 1.02
- normalized growth (locus YCL069W, strain vba3, stronger effect = lower value): 1.01
- normalized growth (locus YCR088W, strain abp1, stronger effect = lower value): 1.01
- normalized growth (locus YDL005C, strain med2, stronger effect = lower value): 1.01
- normalized growth (locus YDL035C, strain GPR1, stronger effect = lower value): 0.875
- normalized growth (locus YDL040C, strain nat1, stronger effect = lower value): 1.09 [resistant] (active)
- normalized growth (locus YDL074C, strain BRE1, stronger effect = lower value): 0.93
- normalized growth (locus YDL101C, strain DUN1, stronger effect = lower value): 0.944
- normalized growth (locus YDL185W, strain tfp1, stronger effect = lower value): 1.07
- normalized growth (locus YDL192W, strain arf1, stronger effect = lower value): 1.01
- normalized growth (locus YDR001C, strain nth1, stronger effect = lower value): 1.01
- normalized growth (locus YDR069C, strain doa4, stronger effect = lower value): 1.01
- normalized growth (locus YDR101C, strain arx1, stronger effect = lower value): 1.09 [resistant] (active)
- normalized growth (locus YDR137W, strain rgp1, stronger effect = lower value): 1.03
- normalized growth (locus YDR159W, strain sac3, stronger effect = lower value): 0.982
- normalized growth (locus YDR162C, strain NBP2, stronger effect = lower value): 0.828 (active)
- normalized growth (locus YDR195W, strain ref2): 0.986
- normalized growth (locus YDR297W, strain sur2, stronger effect = lower value): 1.04
- normalized growth (locus YDR318W, strain mcm21, stronger effect = lower value): 0.995
- normalized growth (locus YDR334W, strain swr1, stronger effect = lower value): 1
- normalized growth (locus YDR335W, strain msn5, stronger effect = lower value): 1.02
- normalized growth (locus YDR388W, stronger effect = lower value): 1.05
- normalized growth (locus YDR392W, strain spt3, stronger effect = lower value): 0.955
- normalized growth (locus YDR502C, strain sam2, stronger effect = lower value): 1.11 [resistant] (active)
- normalized growth (locus YEL003W, strain gim4, stronger effect = lower value): 1.03
- normalized growth (locus YEL037C, strain rad23, stronger effect = lower value): 1.01
- normalized growth (locus YEL061C, strain CIN8 (second series), stronger effect = lower value): 1.01
- normalized growth (locus YER015W, strain faa2, stronger effect = lower value): 1.08 [resistant] (active)
- normalized growth (locus YER016W, strain bim1, stronger effect = lower value): 1.1 [resistant] (active)
- normalized growth (locus YER110C, stronger effect = lower value): 1.11 [resistant] (active)
- normalized growth (locus YER111C, strain swi4, stronger effect = lower value): 1
- normalized growth (locus YER155C, strain BEM2 (second series), stronger effect = lower value): 1.05
- normalized growth (locus YER155C, strain BEM2, stronger effect = lower value): 1
- normalized growth (locus YER167W, strain BCK2, stronger effect = lower value): 0.917
- normalized growth (locus YFR010W, strain ubp6, stronger effect = lower value): 1
- normalized growth (locus YGL078C, strain dbp3, stronger effect = lower value): 1.04
- normalized growth (locus YGL086W, strain mad1, stronger effect = lower value): 0.993
- normalized growth (locus YGL167C, strain pmr1, stronger effect = lower value): 0.993
- normalized growth (locus YGL173C, strain kem1, stronger effect = lower value): 0.998
- normalized growth (locus YGL227W, strain vid30, stronger effect = lower value): 1.01
- normalized growth (locus YGL240W, strain doc1, stronger effect = lower value): 1
- normalized growth (locus YGL248W, strain PDE1, stronger effect = lower value): 0.845 (active)
- normalized growth (locus YGL253W, strain hxk2, stronger effect = lower value): 0.981
- normalized growth (locus YGR078C, strain PAC10, stronger effect = lower value): 0.898
- normalized growth (locus YGR135W, strain pre9, stronger effect = lower value): 1.1
- normalized growth (locus YGR252W, strain gcn5, stronger effect = lower value): 1.59 [resistant] (active)
- normalized growth (locus YHR013C, strain ard1, stronger effect = lower value): 0.989
- normalized growth (locus YHR027C, strain rpn1, stronger effect = lower value): 1.06
- normalized growth (locus YHR079C, strain IRE1 (second series), stronger effect = lower value): 1.06
- normalized growth (locus YHR094C, strain hxt1, stronger effect = lower value): 1.16 [resistant] (active)
- normalized growth (locus YHR129C, strain ARP1, stronger effect = lower value): 0.881 (active)
- normalized growth (locus YHR142W, strain chs7, stronger effect = lower value): 1.03
- normalized growth (locus YHR200W, strain rpn10, stronger effect = lower value): 1.09 [resistant] (active)
- normalized growth (locus YIL066C, strain RNR3, stronger effect = lower value): 0.788 (active)
- normalized growth (locus YIL073C, strain SPO22, stronger effect = lower value): 0.586 (active)
- normalized growth (locus YIL125W, strain kgd1, stronger effect = lower value): 1.03
- normalized growth (locus YIR030C, strain dcg1, stronger effect = lower value): 1.06
- normalized growth (locus YJL092W, strain hpr5, stronger effect = lower value): 1.01
- normalized growth (locus YJL095W, strain BCK1 (second series), stronger effect = lower value): 1.09 [resistant] (active)
- normalized growth (locus YJL095W, strain BCK1, stronger effect = lower value): 0.926
- normalized growth (locus YJL115W, strain asf1, stronger effect = lower value): 1
- normalized growth (locus YJL129C, strain trk1, stronger effect = lower value): 1.02
- normalized growth (locus YJL134W, strain LCB3, stronger effect = lower value): 0.948
- normalized growth (locus YJL154C, strain vps35, stronger effect = lower value): 1.02
- normalized growth (locus YJL164C, strain tpk1, stronger effect = lower value): 1.03
- normalized growth (locus YJL166W, strain qcr8, stronger effect = lower value): 1.04
- normalized growth (locus YJL168C, strain set2, stronger effect = lower value): 1.03
- normalized growth (locus YJL187C, strain SWE1 (second series), stronger effect = lower value): 0.885
- normalized growth (locus YJL187C, strain SWE1, stronger effect = lower value): 1.05
- normalized growth (locus YKL009W, strain mrt4, stronger effect = lower value): 1.04
- normalized growth (locus YKL068W, stronger effect = lower value): 1.01
- normalized growth (locus YKL085W, strain MDH1 (second series), stronger effect = lower value): 1
- normalized growth (locus YKL085W, strain MDH1, stronger effect = lower value): 1
- normalized growth (locus YKL160W, strain elf1, stronger effect = lower value): 1
- normalized growth (locus YKL190W, strain CNB1, stronger effect = lower value): 0.906 (active)
- normalized growth (locus YKR001C, strain vps1, stronger effect = lower value): 1.21 [resistant] (active)
- normalized growth (locus YKR026C, strain gcn3, stronger effect = lower value): 1
- normalized growth (locus YKR091W, strain srl3, stronger effect = lower value): 1.14 [resistant] (active)
- normalized growth (locus YLL001W, strain dnm1, stronger effect = lower value): 0.976
- normalized growth (locus YLL026W, stronger effect = lower value): 1.07 [resistant] (active)
- normalized growth (locus YLL041C, strain sdh2, stronger effect = lower value): 1.09 [resistant] (active)
- normalized growth (locus YLR027C, strain aat2, stronger effect = lower value): 1.03
- normalized growth (locus YLR039C, strain RIC1, stronger effect = lower value): 0.891
- normalized growth (locus YLR058C, strain SHM2, stronger effect = lower value): 0.891 (active)
- normalized growth (locus YLR102C, strain apc9, stronger effect = lower value): 1.06
- normalized growth (locus YLR221C, strain rsa3, stronger effect = lower value): 1.04
- normalized growth (locus YLR258W, strain gsy2, stronger effect = lower value): 1.03
- normalized growth (locus YLR262C, strain YPT6 (second series), stronger effect = lower value): 1.02
- normalized growth (locus YLR262C, strain YPT6, stronger effect = lower value): 0.874
- normalized growth (locus YLR268W, strain sec22, stronger effect = lower value): 1.05
- normalized growth (locus YLR320W, strain mms22, stronger effect = lower value): 0.999
- normalized growth (locus YLR330W, strain CHS5, stronger effect = lower value): 0.924
- normalized growth (locus YLR342W, strain FKS1, stronger effect = lower value): 1.05
- normalized growth (locus YLR357W, strain rsc2, stronger effect = lower value): 0.992
- normalized growth (locus YLR370C, strain arc18, stronger effect = lower value): 1.01
- normalized growth (locus YLR371W, strain rom2, stronger effect = lower value): 1.01
- normalized growth (locus YLR384C, strain iki3, stronger effect = lower value): 1.1 [resistant] (active)
- normalized growth (locus YLR418C, strain cdc73, stronger effect = lower value): 1.17 [resistant] (active)
- normalized growth (locus YML016C, strain PPZ1, stronger effect = lower value): 0.874 (active)
- normalized growth (locus YML032C, strain rad52, stronger effect = lower value): 1.14 [resistant] (active)
- normalized growth (locus YML120C, strain ndi1, stronger effect = lower value): 1.07
- normalized growth (locus YML124C, strain tub3, stronger effect = lower value): 1.07 [resistant] (active)
- normalized growth (locus YMR058W, strain fet3, stronger effect = lower value): 1.02
- normalized growth (locus YMR078C, strain ctf18, stronger effect = lower value): 1.14 [resistant] (active)
- normalized growth (locus YMR125W, strain sto1, stronger effect = lower value): 1.02
- normalized growth (locus YMR129W, stronger effect = lower value): 1.12 [resistant] (active)
- normalized growth (locus YMR205C, strain PFK2, stronger effect = lower value): 1.01
- normalized growth (locus YMR223W, strain ubp8, stronger effect = lower value): 1.05
- normalized growth (locus YMR231W, strain pep5, stronger effect = lower value): 1
- normalized growth (locus YMR307W, strain GAS1, stronger effect = lower value): 0.818
- normalized growth (locus YNL067W, strain RPL9B, stronger effect = lower value): 0.988
- normalized growth (locus YNL071W, strain lat1, stronger effect = lower value): 1.02
- normalized growth (locus YNL209W, strain ssb2, stronger effect = lower value): 1.05
- normalized growth (locus YNL233W, strain BNI4, stronger effect = lower value): 0.915
- normalized growth (locus YNL248C, strain rpa49, stronger effect = lower value): 0.984
- normalized growth (locus YNL250W, strain rad50, stronger effect = lower value): 1.03
- normalized growth (locus YNL271C, strain bni1, stronger effect = lower value): 1.04
- normalized growth (locus YNL298W, strain CLA4, stronger effect = lower value): 1.04
- normalized growth (locus YNL307C, strain MCK1, stronger effect = lower value): 1.03
- normalized growth (locus YNL322C, strain KRE1 (second series), stronger effect = lower value): 1.05
- normalized growth (locus YNR049C, strain mso1, stronger effect = lower value): 1.01
- normalized growth (locus YNR052C, strain pop2, stronger effect = lower value): 1.07
- normalized growth (locus YOL012C, strain htz1): 0.869
- normalized growth (locus YOL147C, strain pex11, stronger effect = lower value): 1.09 [resistant] (active)
- normalized growth (locus YOR001W, strain rrp6, stronger effect = lower value): 1.01
- normalized growth (locus YOR061W, strain CKA2, stronger effect = lower value): 0.782 (active)
- normalized growth (locus YOR069W, strain VPS5, stronger effect = lower value): 0.935
- normalized growth (locus YOR070C, strain gyp1, stronger effect = lower value): 1.16 [resistant] (active)
- normalized growth (locus YOR080W, strain dia2, stronger effect = lower value): 1.03
- normalized growth (locus YOR083W, strain WHI5, stronger effect = lower value): 1.06
- normalized growth (locus YOR106W, strain vam3, stronger effect = lower value): 1.08
- normalized growth (locus YOR136W, strain idh2, stronger effect = lower value): 1.11 [resistant] (active)
- normalized growth (locus YOR144C, strain elg1, stronger effect = lower value): 1.08 [resistant] (active)
- normalized growth (locus YOR184W, strain ser1, stronger effect = lower value): 1.07
- normalized growth (locus YOR265W, strain rbl2, stronger effect = lower value): 1.05
- normalized growth (locus YOR270C, strain vph1, stronger effect = lower value): 0.972
- normalized growth (locus YOR290C, strain snf2, stronger effect = lower value): 1.03
- normalized growth (locus YOR316C, strain cot1, stronger effect = lower value): 1.07
- normalized growth (locus YPL051W, strain arl3, stronger effect = lower value): 0.976
- normalized growth (locus YPL078C, strain atp4, stronger effect = lower value): 1.03
- normalized growth (locus YPL106C, strain sse1, stronger effect = lower value): 1.02
- normalized growth (locus YPL240C, strain hsp82, stronger effect = lower value): 1.1 [resistant] (active)
- normalized growth (locus YPR119W, strain clb2, stronger effect = lower value): 1.05
- normalized growth (locus YPR141C, strain kar3, stronger effect = lower value): 1.09 [resistant] (active)
- normalized growth (locus YPR163C, strain tif3, stronger effect = lower value): 1.14 [resistant] (active)
- normalized growth (locus YPR167C, strain met16, stronger effect = lower value): 1
- normalized growth (strain wtn01, stronger effect = lower value): 1.03
